Shown are actives, neighbours in structure and some others; about 3.5% of the full set was active somewhere.
Mtb UGM inh – blocks M. tuberculosis UGM enzyme. P9WIQ1. purified UGM, fluorescence polarization probe displacement. inhibition, % at 10 µM. hit rate 0.06% among 320,000; in the data active means inhibition above about 10%, passing the limit was not always enough
Target sequence (P9WIQ1 whole entry, looked up): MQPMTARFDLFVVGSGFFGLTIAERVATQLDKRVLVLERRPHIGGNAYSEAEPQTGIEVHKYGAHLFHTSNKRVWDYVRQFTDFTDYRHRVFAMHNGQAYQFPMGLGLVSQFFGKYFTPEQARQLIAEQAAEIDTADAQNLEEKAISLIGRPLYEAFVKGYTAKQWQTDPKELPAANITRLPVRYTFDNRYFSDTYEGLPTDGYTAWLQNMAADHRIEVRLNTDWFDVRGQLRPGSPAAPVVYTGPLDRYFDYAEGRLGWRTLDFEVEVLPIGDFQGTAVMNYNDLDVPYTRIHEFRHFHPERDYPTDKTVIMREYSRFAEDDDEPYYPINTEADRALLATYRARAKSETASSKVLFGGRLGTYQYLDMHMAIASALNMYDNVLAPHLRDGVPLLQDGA
Mtb FBA inh – inhibits M. tuberculosis FBA enzyme | P9WQA3 | inhibition, % at 1 µM | purified M. tuberculosis FBA, fluorescence read-out | hit rate 2.3% among 360,000
GDH-TPI counter-1 – counter-screen for M. tuberculosis FBA inhibitors: GDH-TPI coupled enzymes | GDH-TPI coupled enzyme counterscreen, NADH absorbance | inhibition, % at 4.8 µM | hit rate 1.2% among 360,000 | AID 588335; in the data active means inhibition above about 30%
Rv3671c protease – inhibits the M. tuberculosis serine protease Rv3671c; inhibition, % at 5.96 µM; hit rate 0.048% among 320,000; AID 2606; in the data active means inhibition above about 38%;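 further: extracellular domain of Rv3671c used as enzyme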
Mtb FBA inh conf – confirmation of M. tuberculosis fructose-bisphosphate aldolase inhibitors; hit rate 78% among 5,600; inhibition, % at 1 µM; shares compounds with Mtb FBA inh; purified M. tuberculosis FBA, fluorescence read-out
GDH-TPI counter-2 – counter-screen for M. tuberculosis FBA inhibitors: GDH-TPI coupled enzyme inhibition; GDH-TPI coupled enzyme counterscreen, fluorescence; shares compounds with Mtb FBA inh; inhibition, % at 1 µM; hit rate 81% among 5,600; in the data active means inhibition above about 10%
GDH-TPI dose – inhibits GDH-TPI coupling enzymes in dose response; IC50, µM; hit rate 79% among 170; shares compounds with Mtb FBA inh; GDH-TPI coupled enzyme assay, fluorescence, artifact counterscreen; call rule not given here
Each line names hits and unclear results; the compound was inactive in the other large screens (follow-up assays come after a bar, where shown). Unless noted, no stated cut-off is given here; in the data, active means inhibition above about 27%; inactive means the rest.

COCCCNc1oc(/C=C/c2ccccc2)nc1C#N	none (no result: Mtb FBA inh)
C(=C\c1ccccc1)/CN1CCN(C(c2ccccc2)c2nnnn2C2CCCCC2)CC1 (configuration not stated)	none (no result: Mtb UGM inh, GDH-TPI counter-1, Rv3671c protease)
COc1ccc2c(CN3CCCCC3)cc(=O)oc2c1	Mtb FBA inh 44 (no result: Mtb UGM inh, GDH-TPI counter-1, Rv3671c protease) | Mtb FBA inh conf inactive | GDH-TPI counter-2 inactive
O=C(Cc1ccc(NC(=O)C2CCN(C(=O)C3CCC3)CC2)cc1)Nc1ccc(C(=O)N2CCOCC2)cc1	none (no result: Mtb UGM inh, Rv3671c protease)
COc1ccc2c(C)c(C(=O)N3CC[C@@H](N4CCC(O)CC4)[C@H](O)C3)oc2c1	Mtb FBA inh 45 | Mtb FBA inh conf 105 | GDH-TPI counter-2 81
CCOc1cc(C2C3=C(CCCC3=O)N(CCC(=O)O)C3=C2C(=O)CCC3)ccc1OS(=O)(=O)c1ccc(C)cc1	Mtb FBA inh 79 | Mtb FBA inh conf 83 | GDH-TPI counter-2 72
C/C(=N\NC(=S)NCc1ccccc1)c1ccc(Cl)s1	none
Cc1ccn2cc(-c3cccc(NS(C)(=O)=O)c3)nc2c1	Mtb FBA inh 37.2 | Mtb FBA inh conf 60.5 | GDH-TPI counter-2 31.1
O=C(O)C1CSC(c2ccc3c(c2)OCO3)N1 (configuration not stated)	Mtb FBA inh 42 | Mtb FBA inh conf inactive | GDH-TPI counter-2 inactive
CCN(CC)c1cc(C)c2cc(NC(=O)CNC(C)=O)ccc2n1	Mtb FBA inh 49.3 | Mtb FBA inh conf 101.2 | GDH-TPI counter-2 110.1
CC1(C)CC(=O)c2c(O)c(-c3ccccc3)c(=O)n(-c3ccccc3)c2C1	none
CCOC(=O)N1CCN(C(=O)c2cc(C)c3c(C)nn(-c4ccccc4)c3n2)CC1	Mtb FBA inh 66 | Mtb FBA inh conf inactive | GDH-TPI counter-2 inactive
Cc1nc2scc(C)n2c(=O)c1S(=O)(=O)NC(C)c1ccccc1 (configuration not stated)	Mtb FBA inh 37 | Mtb FBA inh conf 40 | GDH-TPI counter-2 37
c1cncc(CN2CCN(c3cc(-c4cnc5ccccc5c4)nc4ccnn34)CC2)c1	none (no result: Mtb UGM inh, Rv3671c protease)
O=C(NC1CCCC1)c1ccc2c(c1)N(Cc1ccc(F)cc1)CCS2	Mtb FBA inh 71.7 | Mtb FBA inh conf inactive | GDH-TPI counter-2 inactive
CCOc1ccc(NC(=O)CN(C)C(=O)C2CCN(C(=O)Nc3ccccc3)CC2)cc1OCC	none (no result: Mtb UGM inh, Rv3671c protease)
CCOC(=O)CSc1nc2cc(C(=O)NCC3CCCO3)ccc2c(=O)n1Cc1ccco1 (configuration not stated)	none
CCCc1nc2oc3c(NCCOCCO)ncnc3c2c2c1COC(C)(C)C2	Mtb FBA inh 82 | Mtb FBA inh conf 96 | GDH-TPI counter-2 60
Cn1ccc2c(-c3cccnc3)cc3c(c21)C1CCC3O1 (configuration not stated)	none (no result: Mtb UGM inh, GDH-TPI counter-1, Rv3671c protease)
Nc1ccc2oc3ccccc3c2c1	Mtb FBA inh 27 (no result: Mtb UGM inh) | Mtb FBA inh conf inactive | GDH-TPI counter-2 inactive
Oc1cc(O)c2c(c1)O[C@H](c1ccc(O)c(O)c1)[C@@H](O)C2	none
O=c1c(N2CCOCC2)coc2ccccc12	none
CCOC(=O)N1CCC(NC(=O)c2cc3cc4cc(OC)ccc4nc3o2)CC1	Mtb FBA inh 86 | Mtb FBA inh conf inactive | GDH-TPI counter-2 inactive
Cc1cccc(C2=NN(c3ccccc3)[C@@H](C(=O)N3CCOC3=O)[C@@H]2c2ccccc2)c1	none (no result: Mtb UGM inh, Rv3671c protease)
CC1(C)Cc2c(c(-c3ccco3)nc3sc4c(NCCO)ncnc4c23)CO1	Mtb FBA inh 44 | Mtb FBA inh conf 135 | GDH-TPI counter-2 101
C/C(=N\N=C(N)N)c1cc(Cl)ccc1Cl	none
C/C(=N\NC(=O)c1cc(-c2cccs2)nc2ccccc12)c1ccccn1	Mtb FBA inh 34 | Mtb FBA inh conf 99 | GDH-TPI counter-2 92
Cc1c(C)c2ccc(OCC(=O)Nc3ccc(S(N)(=O)=O)cc3)c(C)c2oc1=O	Mtb FBA inh 41 | Mtb FBA inh conf 78 | GDH-TPI counter-2 73
CC(C)CN1CCC(=O)N(CCN=[N+]=[N-])CC1	none
Nc1nccnc1C(=O)OCC(=O)NCCc1ccc(S(N)(=O)=O)cc1	Mtb FBA inh 88.0 | Mtb FBA inh conf 100.4 | GDH-TPI counter-2 91.5
CCNc1c(NS(=O)(=O)c2ccc(OC)cc2)c(=O)oc2ccccc12	none
CCCCC(CC)CNC(=O)c1ncn[nH]1 (configuration not stated)	none
C[C@@H]1CN([C@@H](C)CO)S(=O)(=O)c2ccc(Br)cc2O[C@@H]1CN(C)C(=O)c1ccccn1	none (no result: Mtb UGM inh, Rv3671c protease)
CC(=NNC1=NCCN1)c1cnn(C2=NCCN2)c1C	none (no result: Mtb UGM inh, GDH-TPI counter-1, Rv3671c protease)
COc1ccc(CC2=NCCc3cc(OC)c(OC)cc32)cc1OC	Mtb FBA inh 94 (no result: Mtb UGM inh, Rv3671c protease) | Mtb FBA inh conf active | GDH-TPI counter-2 157
CC(C)NC(=O)C1(C)Cc2c(-c3ccc(N(C)C)cc3)ccnc2O1 (configuration not stated)	Mtb FBA inh 38 (no result: Mtb UGM inh, Rv3671c protease) | Mtb FBA inh conf active | GDH-TPI counter-2 active
CC(=O)Nc1ccc(CCNC(=O)c2ccc3ccccc3c2O)cc1	Mtb FBA inh 32 (no result: Mtb UGM inh, Rv3671c protease) | Mtb FBA inh conf active | GDH-TPI counter-2 149
CC1(C)Cc2c(c(-c3ccccc3)[nH]c(=O)c2C#N)CS1	Mtb FBA inh 29 | Mtb FBA inh conf 44 | GDH-TPI counter-2 50
CC(=O)Oc1cc(C(=O)OCC(=O)NC23CC4CC(CC(C4)C2)C3)cc(OC(C)=O)c1OC(C)=O	none (no result: Mtb UGM inh, Rv3671c protease)
CCOc1ccc(CCNC(=O)Cn2ncn3nc(-c4ccc(OC)cc4)cc3c2=O)cc1OCC	none
O=C(NCCCN1CCOCC1)c1cc2c(s1)CCCC2	none
COc1cc(C2CC(=O)C3=C(C2)Nc2ncnn2C3c2cccs2)cc(OC)c1OC (configuration not stated)	none
CC(C)OC(=O)c1c(N)n(Cc2ccco2)c2nc3ccccc3nc12	Mtb FBA inh 43 | Mtb FBA inh conf 131 | GDH-TPI counter-2 98
Cc1cc(=O)oc2c(C)c(OC(C)C(=O)NCC3CCC(C(=O)O)CC3)ccc12 (configuration not stated)	none
CN(C)CCNC(=O)c1ccc2c(c1)N(Cc1ccc(F)cc1)CCS2	Mtb FBA inh 86.7 | Mtb FBA inh conf inactive | GDH-TPI counter-2 inactive
CCN1CCN(c2nc3c(C)cccn3c(=O)c2/C=C(\C#N)C(=O)NC)CC1	Mtb FBA inh 30 | Mtb FBA inh conf 32 | GDH-TPI counter-2 20
CC(C)c1nc2oc3c(=O)[nH]cnc3c2c2c1COC(C)(C)C2	Mtb FBA inh 44 | Mtb FBA inh conf 196 | GDH-TPI counter-2 182

Screens deposited in PubChem BioAssay by several laboratories.
